Screens (PubChem BioAssay)
Hits are enriched below; roughly 3.1% of the tested compounds scored in any of these assays.
BoNT F protease: blocks Botulinum neurotoxin F light chain protease; 360,000 tested, 0.22% active; inhibition, % at 10 µM; Multiplex microsphere protease cleavage assay, flow cytometry; AID 588497; in the data active = inhibition above about 35%, passing the limit was not always enough; inconclusive = no clear call, values can overlap the other calls; note: plate controls were buffer without enzyme for full effect and enzyme alone for no effect
BoNT-A LC inh2: BoNT A light chain protease inhibition; multiplex microsphere protease substrate cleavage, flow cytometry; 360,000 tested, 0.17% active; inhibition, % at 10 µM; note: plate controls were buffer without enzyme for full effect and enzyme alone for no effect
Bead autofluor: counter-screen for toxin protease inhibitors: compound fluorescence; compound autofluorescence counterscreen, microsphere flow cytometry; hits give high values; fluorescence intensity (no concentration beside the values); 360,000 tested, 3.1% active; AID 624483; in the data active = fluorescence intensity above about 16000; inconclusive = no clear call, values can overlap the other calls
Anthrax LF inh2: inhibitors of Bacillus anthracis lethal factor protease | P15917 | multiplex microsphere protease cleavage assay, LF | inhibition, % at 10 µM | 360,000 tested, 0.12% active; note: plate controls were buffer without enzyme for full effect and enzyme alone for no effect
Target sequence (P15917 whole entry, looked up): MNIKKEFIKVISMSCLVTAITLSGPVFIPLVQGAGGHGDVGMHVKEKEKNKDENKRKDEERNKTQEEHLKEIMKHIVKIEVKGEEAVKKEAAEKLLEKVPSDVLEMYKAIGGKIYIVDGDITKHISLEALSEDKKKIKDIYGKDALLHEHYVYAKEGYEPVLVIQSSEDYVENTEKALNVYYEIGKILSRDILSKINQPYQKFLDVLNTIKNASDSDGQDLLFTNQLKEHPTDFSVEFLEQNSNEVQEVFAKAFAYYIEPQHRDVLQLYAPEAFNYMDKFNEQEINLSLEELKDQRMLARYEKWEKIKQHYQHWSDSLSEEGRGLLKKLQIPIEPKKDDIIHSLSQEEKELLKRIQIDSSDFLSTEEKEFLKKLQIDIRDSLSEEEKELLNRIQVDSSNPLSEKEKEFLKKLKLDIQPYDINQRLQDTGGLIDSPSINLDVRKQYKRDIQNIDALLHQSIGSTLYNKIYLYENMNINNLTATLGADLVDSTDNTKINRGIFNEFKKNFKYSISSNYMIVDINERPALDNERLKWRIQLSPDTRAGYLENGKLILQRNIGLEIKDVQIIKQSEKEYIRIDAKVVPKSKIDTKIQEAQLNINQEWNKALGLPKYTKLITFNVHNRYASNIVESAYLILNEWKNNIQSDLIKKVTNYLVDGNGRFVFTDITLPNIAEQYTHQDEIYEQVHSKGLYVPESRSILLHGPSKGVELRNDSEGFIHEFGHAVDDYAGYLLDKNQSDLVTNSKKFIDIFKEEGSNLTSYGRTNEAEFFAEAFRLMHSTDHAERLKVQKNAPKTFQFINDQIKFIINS
PriA SSB inh: blocks PriA binding to SSB C-terminal tail | 430,000 tested, 0.6% active | AlphaScreen SSBct-PriA binding, biotinylated peptide | inhibition, % at 33 µM | AID 1272365; in the data active = inhibition mostly above about 37%, no sharp cut-off; inactive = mostly below about 20%;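 note: plate controls were negative control peptide for no effect and reference peptide for full effect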
* hit, by the source's call; ? = inconclusive; / = no result shown. Cut-off read from the data, not from the text of the source, unless noted: active = inhibition above about 30%; inconclusive = no clear call, values can overlap the other calls; inactive = below that.

SMILES | BoNT F protease | BoNT-A LC inh2 | Bead autofluor | Anthrax LF inh2 | PriA SSB inh
COCC(C)NC(=O)CN1CCN(c2ccccc2)C1=O (stereo not drawn) | / | / | / | / | -9
O=C(c1sc2ccccc2c1Cl)N(Cc1cccs1)[C@H]1CCS(=O)(=O)C1 | / | / | / | / | 1
CCOc1ccc(OCCSc2nc3ccccc3[nH]2)cc1 | 3 | 0 | 10751 | 0 | -17
COC(=O)C1=C(C)Nc2nnnn2C1c1cccs1 (stereo not drawn) | 4 | 1 | 19852* | -4 | 1
CCCCNC(=S)NNC(=O)c1csc(C)c1 | -2 | 0 | 22322* | -3 | -15
CS(=O)(=O)NCC(c1ccco1)N1CCc2ccccc2C1 (stereo not drawn) | / | / | / | / | 6
O=S(=O)(c1ccc(F)cc1)c1nc(-c2ccccc2F)oc1NCc1cccnc1 | / | / | / | / | 14
C/C(=C1/SC(N2CC(C)OC(C)C2)=NC1=O)c1ccccc1 (stereo not drawn) | -1 | -1 | 19965* | -4 | -15
O=C(c1ccc(-n2cccc2)cc1)N1CCN(Cc2csc(-c3ccccc3)n2)CC1 | / | / | / | / | 29*
O=C(CSc1nnc(-c2ccccc2)o1)NCc1ccco1 | / | / | / | / | -11
O=C(O)c1ccc(C(=O)O)c(C(=O)c2ccccc2)c1 | -5 | -3 | 17146* | 1 | -8
O=C(NCCCCN1CCOC(c2ccccc2)C1)C(=O)Nc1ccon1 (stereo not drawn) | / | / | / | / | -14
COc1ccccc1N(CN1CCCC1=O)C(=O)c1cccc(F)c1 | / | / | / | / | 2
CCOC(=O)C1CCCN(Cc2c(F)cccc2Cl)C1 (stereo not drawn) | 1 | 1 | 20111* | -1 | -16
COc1ccc(-n2c(SC)nc(O)c(Cc3ccccc3)c2=O)cc1 | -2 | ? | 22787* | 0 | 0
Cc1cc(Nc2ccc(F)cc2)nc(N)n1 | -3 | 0 | 23182* | 1 | 5
COc1ccc(N2CCN(CCCNC(=O)C(=O)c3c[nH]c4ccccc34)CC2)cc1 | -10 | -1 | 5466 | -2 | 48*
N#Cc1ccc(CN2CCN(C(=O)c3ccccc3)CC2)c(Cl)c1 | -7 | ? | 21609* | -4 | -12
COC(=O)N/N=C/c1cc(C)n(-c2ccc(F)cc2)c1C | 2 | 1 | 4668 | -4 | /
CCCCNC(=O)c1ccccc1C(=O)NCCCC | -9 | -1 | 9474 | 5 | -16
Fc1ccccc1OCCCN1CCOCC1 | 12 | 9 | 17023* | -16 | -4
COc1ccc(CCNC(=O)c2cnc3sccn3c2=O)cc1 | / | / | / | / | -2
COc1ccc(C2=NCCNC(C(F)(F)F)=C2)cc1 | -1 | 0 | 3436 | -1 | 2
O=C(NCc1cccs1)c1csc(-c2cnccn2)n1 | / | / | / | / | -2
COc1ccccc1C(=O)N1CCN(c2oc(-c3cccs3)nc2C#N)CC1 | / | / | / | / | -9
SMILES | BoNT F protease | BoNT-A LC inh2 | Bead autofluor | Anthrax LF inh2 | PriA SSB inh
Cc1cc(NC(=O)C2CCCC2)n(-c2nc3c(cnn3-c3ccc(F)cc3)c(=O)[nH]2)n1 | / | / | / | / | -14
CCC(Sc1nc2cc3c(cc2c(=O)n1Cc1ccco1)OCO3)C(=O)Nc1cccc(OC)c1 (stereo not drawn) | 2 | 1 | 21154* | -6 | -2
Cc1cccc(C)c1NC(=O)c1cc2c(=O)c3ccccc3oc2nc1C(F)(F)F | -10 | -4 | 11142 | 1 | -10
CCn1cc(NC(=O)N2CCN(c3ccccc3OC)CC2)c2ccccc21 | / | / | / | / | 10
NC(=O)c1cc(S(=O)(=O)NCCCc2ccccc2)cs1 | 22 | 0 | 3770 | -4 | 49*
O=C(Nc1nc(-c2ccccc2)cs1)c1cccs1 | -6 | 0 | 3095 | -4 | -10
CCn1ncc(C2=NOC(C(=O)NCc3ccc(Cl)cc3)C2)c1C (stereo not drawn) | 3 | 2 | 21413* | 3 | -6
CCOC(=O)c1ccc2nc(NC(=O)C3CCN(S(C)(=O)=O)CC3)sc2c1 | / | / | / | / | -8
Cc1ccccc1C(=O)NNC(=S)NC(=O)c1ccc(Cl)cc1Cl | -9 | -1 | 11749 | -1 | -15
COc1ccc(Cc2nnc(SCC(=O)N3CCCCC3)o2)cc1 | -5 | 0 | 2455 | 0 | 53*
CCCN(CCC)C(C(=O)Nc1cccc(OC)c1)c1ccccc1 (stereo not drawn) | 3 | 2 | 22137* | -4 | -14
Cc1ccc(C(=O)CC(C(=O)O)c2cn(CCC#N)c3ccccc23)cc1 (stereo not drawn) | -3 | -1 | 5323 | -7 | -7
COc1ccc(Cl)cc1NC(=O)CSc1nccn1Cc1ccc2c(c1)OCO2 | / | / | / | / | 45*
CCc1nc2sc3c(c2c(=O)o1)CCCC3 | / | / | / | / | 69*
COc1cccc(-c2cc(C(=O)Nc3c(C)n(C)n(-c4ccccc4)c3=O)no2)c1 | 1 | 0 | 3390 | 0 | 6
O=C(Nc1cccc2nsnc12)C1CN(C(=O)COc2ccccc2F)C1 | / | / | / | / | -19
COc1cc(OC)cc(C(=O)N(CN2CCCC2=O)c2ccccc2OC)c1 | -14 | -6 | 18589* | 0 | -8
Cn1c(COc2ccccc2)nnc1SCC(=O)Nc1ccc(N2CCOCC2)c(Cl)c1 | -5 | ? | 17200* | -4 | 0
COc1ccc(C=NOCC(=O)N(Cc2ccccc2)c2ccccc2C(=O)O)cc1 | / | / | / | / | 10
CCCCOc1nc(N)nc(-c2ccccc2)n1 | -3 | 0 | 22127* | 0 | -7
COc1ccc(-n2c(=O)c3ccccc3n(CC(=O)NC[C@H]3CCCO3)c2=O)cc1 | / | / | / | / | -10
O=C(COC(=O)c1ccc(Br)o1)NCC1CCCO1 (stereo not drawn) | 5 | 3 | 21346* | 2 | -4
Fc1ccc(Br)cc1C1C=C(c2ccc(Br)cc2)Nc2ncnn21 (stereo not drawn) | -7 | -5 | 22136* | -1 | -4
COC(=O)n1c(=O)oc2cc(S(=O)(=O)N3CCCCC3)ccc21 | 3 | ? | 21823* | 0 | -8
COc1ccc(N/C=C2\CCOC2=O)cc1 | 0 | 0 | 16257* | -2 | /
SMILES | BoNT F protease | BoNT-A LC inh2 | Bead autofluor | Anthrax LF inh2 | PriA SSB inh
Cc1nnc(-c2cccc(Br)c2)c2cn(-c3ccc(Br)cc3)nc12 | 10 | 1 | 17435* | -4 | -9
Cc1sccc1-c1csc(N)n1 | / | / | / | / | 13
COc1cccc(CNCCNC(=O)c2nonc2N)c1 | -9 | -5 | 24154* | -3 | 1
O=C(CN1C(=O)C2(OCCO2)c2ccccc21)c1ccc(Cl)cc1 | 0 | ? | 16345* | -3 | -7
CCCN1CCCc2cc(CCNS(=O)(=O)c3cc(OC)ccc3OC)ccc21 | / | / | / | / | 43*
COc1ccc(CCNc2nc(-c3ccncc3)cs2)cc1OC | -2 | -1 | 4537 | -4 | 1
Cc1ccc2[nH]c(=O)c3cc(C(=O)NCCC(C)C)sc3c2c1 | 41* | 0 | 3817 | -9 | -4
COc1ccc(-c2ccnc3nc(Sc4ncc(C(F)(F)F)cc4Cl)nn23)cc1 | -5 | -2 | 20277* | 0 | 0
c1ccc(Cn2nnc3c(N4CCCC4)ncnc32)cc1 | -4 | -1 | 16477* | 0 | -8
COc1ccc2[nH]c(=O)c(CN(Cc3cccnc3)C(=O)Nc3ccccc3)cc2c1 | -5 | -3 | 23007* | -4 | -4
Cc1nc(-c2cccs2)ccc1C(=O)O | -2 | 1 | 4068 | -4 | -12
C/C(C=Nn1c(C2CCCCC2)n[nH]c1=S)=C\c1ccccc1 | / | / | / | / | 11
O=C(Nc1ccc2c(c1)OCO2)N1CCN(CCn2ccnc2)CC1 | / | / | / | / | -8
